39 sequences from the supplement of paper PMC6555819 can be followed below.

The test system of this test is PPARg:RXRa (NR concentration 180 nM, RXRa partner concentration 90 nM). The experiment in a line: PBM binding z-score (relative to random genomic background probes); higher = stronger binding; sequences stand for … in GC…GCGATTGACAGCGTAGAATGAAGG
The essentials:
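Binding buffer was PBS pH 7.4 with 2% milk, 0.02% Triton X-100, 1 mM DTT, 0.2 mg/mL BSA and 0.4 mg/ml salmon testes DNA. In it, ligand-free nuclear receptor dimers were incubated 1 h on custom Agilent 4×180K protein-binding microarrays carrying double-stranded probes. Antibodies against each partner (one per run) detected binding, and z-scores were calculated against random background probes after regression normalization of scanned fluorescence.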
CGAACGAGGTCATTGACAGGACAGTGAATAGTAA returned a PBM binding z-score of 6.82.

In turn, TCTAGTTGGTCACGGAGGGCACACACGACGGGTA yielded a PBM binding z-score of 1.25.

The sequence AGAATGAGGTCATTAAGATCAGGGAATTGCGGTC had a PBM binding z-score of 6.93.

On to CGCACTAGGTCATCCAGGACAGTGAATACATTGA, for which the PBM binding z-score is 7.36.

For TAGCCTAGGTCATGCGGCCCAGTATAGTGTCGGC, the PBM binding z-score amounted to 2.04.

Regarding GATACAGGGTCAGCTACAGGCCAGAGTATGGAAA, the PBM binding z-score is 4.13.

As to ATCGAAAGGTCGACGCGGTGAGTATACACCGTTT, the PBM binding z-score came out at 2.07.

With CCTGCTAGGTCATGGTCAGCGAATCTACAGTATG, the PBM binding z-score came to 2.7.

Sequence GCTGCTAGGTCAACTGATGGTCACCTAAAGCTCG gave a PBM binding z-score of 3.2.

For the sequence CCGACTGGGGCAAGGTCACCATAACGCACAGCCA, the PBM binding z-score was determined as 4.78.

With TCTCGGAGGACACCAAAGGTCAGAGCTCGACATC, the PBM binding z-score is 2.04.

AGTCAAAGTGCATCTAGGTAACGTAAGATATGCT gave a PBM binding z-score of 2.

Sequence CCTACTGGGCCAAAAAGTTCATTGATGCCGATAA came in with a PBM binding z-score of 1.09.

For the sequence ATTTGTAGGTTACATCCGGGTCATTCAGGCTATG, the PBM binding z-score turned out to be 4.22.

For CGAACTAGGTCACCCAGGACAGTGAATACATTGA, the PBM binding z-score was 8.33.

In turn, CGTCCGAGGTCATAGGAGGTCAGTGAAGACAGAT showed a PBM binding z-score of 6.96.

In turn, CCTAGTTGTTCAGGAGGTCACACACCGGATATGA gave a PBM binding z-score of 2.04.

In the case of CGAACTACGTCATCCAGGACAGTGAATACATTGA, the PBM binding z-score is 0.703.

Turning to AATAAAGGGTCATCGTAGGCCAGAGTACGCACAG, the PBM binding z-score stood at 7.14.

CGTCAAAGTCCAAGGTAACGTAACAGAAAGCAGC yielded a PBM binding z-score of 0.688.

TAGCCTAGGTCATACAGGGGCCAGTATAGAAAGC gave a PBM binding z-score of 2.36.

Consider CGAACAAGGTCATTGACAGGACAGTGAATAGTAA, for which the PBM binding z-score worked out at 5.6.

As for ATATGTAGGTTAGCTGGGGTCATTCACACTAGGC, the PBM binding z-score is 5.47.

With CGAACGAGGTCATGAGTTGATAGCAAATGCCGAT, the PBM binding z-score was 7.55.

AGAATGAGGTCAAGATCAGGGAAACAGAATACAT: the PBM binding z-score came out at 7.59.

CGTCCAAGGTTAAGGTCAGTGAAAGAGACTCGAA came in with a PBM binding z-score of 2.06.

With CATACAGGGTCGGCTAGGCCAGAGTAGGGACGGC, the PBM binding z-score stood at 0.288.

CCTACTGGGCCAAAGAGGTCATTGATGCCGATAA showed a PBM binding z-score of 3.95.

ATATGTAGGTTAGGGTCAGTCAGAAAGTAGGGAA came in with a PBM binding z-score of 6.72.

In the case of AGTCAAAGTTTATCTAGGTAACGTAAGATATGCT, the PBM binding z-score turned out to be 2.44.

On to TAGCCTAGGTCATGCGGGACAGTATAGTGTCGGC, for which the PBM binding z-score was 2.48.

ACTTAAGGGTCAACGAGGTTATAGCACGCGTATA registered a PBM binding z-score of 7.09.

Sequence TAGCCTAGTTCATTCAGGGGCCAGTATAGAAAGC registered a PBM binding z-score of 0.203.

For the sequence CGAACAAGGTCATCCAGGACAGTGAATACATTGA, the PBM binding z-score worked out at 6.4.

As for CGTCCGAGGTCAAGGTCAGTGAAAGAGACTCGAA, the PBM binding z-score was found to be 7.82.

The sequence TAGCCGAGGTCATTCAGGGGCCAGTATAGAAAGC had a PBM binding z-score of 6.14.

Sequence CCTACTCGGCCAAAAAGGTCATTGATGCCGATAA returned a PBM binding z-score of 1.91.

CCTTACGGGTCCCTCCAGGTTATAGCATCGGAGT: the PBM binding z-score is -0.172.

On to AACGAAAGGTCGAAGGTGAGTATACCCACCCGAA, for which the PBM binding z-score worked out at 4.7.
